Bioassay records deposited in PubChem BioAssay by several laboratories.
CR mimetic SO – caloric restriction mimetics inhibiting age-related superoxide in yeast; S. cerevisiae aged cells, superoxide DHE fluorescence; hits give low values; superoxide response (% of plate mean), % at 10 µM; 330,000 compounds, 0.18% hits;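 active = superoxide response under a set limit, about three screen SD below normal, cut at about 65% in these data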;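 also: yeast aged for seven days with compound at 30 °C before DHE staining; 100% = average MFI of all compound-treated wells on the plate with controls excluded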
BCLXL inh – Bcl-xL (human) inhibition; Q07817; GST-Bcl-xL / FITC-Bim BH3 peptide fluorescence polarization; inhibition, % at 10.9 µM; 320,000 compounds, 0.7% hits; AID 2129;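 active = inhibition above the mean of all tested compounds plus 3 SD, cutoff set per campaign, cut at about 30% in these data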;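 also: 0% = DMSO wells and 100% = unlabeled Bim-BH3 peptide competitor; inhibitors lower millipolarization by displacing the labeled peptide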
Target sequence (Q07817 whole entry, looked up): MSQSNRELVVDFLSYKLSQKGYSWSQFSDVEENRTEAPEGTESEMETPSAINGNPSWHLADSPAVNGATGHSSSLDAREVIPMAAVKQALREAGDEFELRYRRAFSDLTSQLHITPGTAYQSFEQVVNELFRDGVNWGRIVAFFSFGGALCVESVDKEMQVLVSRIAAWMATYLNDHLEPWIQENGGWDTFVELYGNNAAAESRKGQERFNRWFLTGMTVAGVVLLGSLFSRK
MEX-5 binding – C. elegans MEX-5 TCR-2 RNA binding activity | Q9XUB2 | MEX-5/FITC-TCR2 RNA binding, fluorescence polarization; hits give low values | activity score (negative = inhibition of binding), % at 10 µM | 300,000 compounds, 0.38% hits;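 active = inhibition past about -25% in most replicates, and total fluorescence under double the plate's negative control median, limit read from the data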;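 also: 0% = DMSO and -100% = 5 µM competing unlabeled TCR2 RNA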
MCL1 BIM primary – MCL1-BIM-BH3 interaction inhibition (human); GST-MCL1 / FITC-Bim-BH3 fluorescence polarization; 320,000 compounds, 0.68% hits; inhibition, % at 10.9 µM; AID 2057;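 active = inhibition above the mean inhibition of all tested compounds plus 3 SD, set per campaign, cut at about 40% in these data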;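 also: 0% = DMSO wells and 100% = unlabeled Bim-BH3 peptide control; higher means more loss of mP so more displacement of Bim peptide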
Target sequence (Q07820 whole entry, looked up): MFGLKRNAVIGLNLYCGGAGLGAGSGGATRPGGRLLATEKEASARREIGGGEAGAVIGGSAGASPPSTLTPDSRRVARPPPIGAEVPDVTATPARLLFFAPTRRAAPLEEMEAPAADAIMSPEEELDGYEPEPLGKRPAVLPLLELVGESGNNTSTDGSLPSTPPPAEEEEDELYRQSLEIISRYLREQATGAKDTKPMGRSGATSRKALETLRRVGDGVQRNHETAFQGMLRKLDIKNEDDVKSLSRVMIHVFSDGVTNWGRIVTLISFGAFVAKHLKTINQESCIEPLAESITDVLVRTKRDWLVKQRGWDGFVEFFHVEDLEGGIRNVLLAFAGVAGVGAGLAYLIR
LANA-H2B inh – blocks KSHV LANA binding to histone H2A/H2B; AID 2629; cell-free LANA-H2A/H2B peptide, fluorescence polarization; inhibition, % (no concentration beside the values); 320,000 compounds, 0.6% hits; Q9QR71; in the data active = inhibition mostly above about 10%, no sharp cut-off; inactive = mostly below about 6.7%
GLD-1 TGE inh – GLD-1-TGE RNA interaction inhibition (C. elegans). purified GLD-1 + fluorescein TGE RNA, fluorescence polarization. inhibition, % at 5.96 µM. 320,000 compounds, 0.44% hits. Q17339;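 active = percent inhibition above a per-plate cutoff, the plate mean of test compounds plus 3 SD, cut at about 30% in these data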;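 also: 0% = DMSO wells with GLD-1 and probe and 100% = wells lacking GLD-1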
BCLXL inh confirm – Bcl-xL (human) inhibition, MCL1 counter-screen confirmation. shares compounds with MCL1 BIM primary. inhibition, % at 10.9 µM. GST-Bcl-xL / FITC-Bim BH3 peptide FP binding. 1,700 compounds, 54% hits;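 active = inhibition above a cutoff equal to the mean inhibition of all tested compounds plus 3 SD, cut at about 30% in these data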;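 also: 0% = DMSO wells and 100% = unlabeled Bim BH3 control peptide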
MCL1 inh confirm – confirmation of human MCL1 and BIM-BH3 interaction inhibitors | inhibition, % at 10.9 µM | shares compounds with MCL1 BIM primary | 1,700 compounds, 61% hits | GST-MCL1 / FITC-Bim-BH3 fluorescence polarization;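 active = inhibition above the average of all tested compounds plus 3 SD, cut at about 40% in these data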;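 also: 0% = DMSO wells and 100% = unlabeled Bim-BH3 control peptide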
* hit, by the source's call. An excerpt weighted towards active compounds, which were near 1.9% of everything screened.

CC(C)c1ccc(NC(=O)[C@H]2CSCN2C(=O)[C@@H]2CCC(=O)N2)cc1 was read as CR mimetic SO 83, BCLXL inh 0, MEX-5 binding -1, MCL1 BIM primary 0, LANA-H2B inh -1 and GLD-1 TGE inh -4.
O=C(N/N=C/c1cc(Cl)cc(Cl)c1O)c1ccncc1 was read as CR mimetic SO 94, BCLXL inh 72*, MEX-5 binding 0, MCL1 BIM primary 56*, LANA-H2B inh -8, GLD-1 TGE inh 67*, BCLXL inh confirm 67* and MCL1 inh confirm 67*.
`CC(=O)c1ccc(OCCCC(=O)N(CCC2=CCCCC2)c2c(N)n(Cc3ccccc3)c(=O)[nH]c2=O)cc1` gave CR mimetic SO 105, BCLXL inh -3, MEX-5 binding 0, MCL1 BIM primary -4, LANA-H2B inh 2 and GLD-1 TGE inh 8.
COc1cccc(/C(O)=C/c2nc3ccc(C(=O)NCCc4cccc(C)c4)cc3[nH]c2=O)c1 was read as CR mimetic SO 84, BCLXL inh 0, MEX-5 binding -11, MCL1 BIM primary 9, LANA-H2B inh -7 and GLD-1 TGE inh 4.
Screening Cc1cc2cc(CNC(=O)CCC(=O)O)ccc2n1C returned CR mimetic SO 98, BCLXL inh 18, MEX-5 binding -4, MCL1 BIM primary 15, LANA-H2B inh 0 and GLD-1 TGE inh 17.
Screening CNCCCOc1cccc(Oc2ccccc2)c1 returned CR mimetic SO 110, BCLXL inh 3, MEX-5 binding 0, MCL1 BIM primary 46*, LANA-H2B inh 1, GLD-1 TGE inh 3, BCLXL inh confirm 5 and MCL1 inh confirm 2.
COc1ccc(NC(=O)CCl)cn1 was read as CR mimetic SO 108, BCLXL inh 105*, MEX-5 binding -60*, MCL1 BIM primary 111*, LANA-H2B inh 0, GLD-1 TGE inh 82*, BCLXL inh confirm 84* and MCL1 inh confirm 115*.
`CCOc1ccc(N2C(=O)C3Sc4[nH]c(=O)sc4C(/C=C/c4ccccc4)C3C2=O)cc1` (stereo unspecified) gave CR mimetic SO 103, BCLXL inh 57*, MEX-5 binding -1, MCL1 BIM primary 42*, LANA-H2B inh 3, GLD-1 TGE inh 42*, BCLXL inh confirm -4 and MCL1 inh confirm -16.
COc1ccccc1NC(=O)N1CCc2[nH]c3ccc(F)cc3c2C1 was read as CR mimetic SO 111, BCLXL inh 52*, MEX-5 binding -2, MCL1 BIM primary 50*, LANA-H2B inh -8, GLD-1 TGE inh 51*, BCLXL inh confirm 14 and MCL1 inh confirm 20.
`CC(=O)OCC1=C(C(=O)O)N2C(=O)C(NC(=O)c3ccc(COc4c(C)cccc4Cl)o3)C2SC1` (stereo unspecified) gave CR mimetic SO 93, BCLXL inh 25, MEX-5 binding 3, MCL1 BIM primary 43*, LANA-H2B inh 1, GLD-1 TGE inh -3, BCLXL inh confirm 17 and MCL1 inh confirm 51*.
COc1cccc(NC(=O)CN(C)C(=O)COc2ccccc2Cc2ccccc2)c1 was read as CR mimetic SO 73, BCLXL inh -2, MCL1 BIM primary -4, LANA-H2B inh -6 and GLD-1 TGE inh 5.
Screening COc1cccc(-c2cn3nc4c(nc3n2)CCCC4)c1 returned CR mimetic SO 102, BCLXL inh 5, MEX-5 binding -9, MCL1 BIM primary -5, LANA-H2B inh 1 and GLD-1 TGE inh -2.
Cc1cc(NC(=O)c2ccc(C)c([N+](=O)[O-])c2)no1 was read as CR mimetic SO 110, BCLXL inh 4, MEX-5 binding 3, MCL1 BIM primary 5, LANA-H2B inh -1 and GLD-1 TGE inh 1.
For CC(=O)c1sc2nc(-c3cccs3)cc(C(F)(F)F)c2c1N the results were CR mimetic SO 100, BCLXL inh 63*, MEX-5 binding -30*, MCL1 BIM primary 68*, LANA-H2B inh 1, GLD-1 TGE inh -4, BCLXL inh confirm 74* and MCL1 inh confirm 83*.
Screening Cc1cccc(NC(=O)CSc2nnc(-c3ccco3)c(-c3ccco3)n2)c1C returned CR mimetic SO 127, BCLXL inh 25, MEX-5 binding -14, MCL1 BIM primary 41*, LANA-H2B inh 0, GLD-1 TGE inh 3, BCLXL inh confirm 98* and MCL1 inh confirm 141*.
Screening O=C(N/N=C/c1sc(=O)[nH]c1-[n+]1ccccc1)c1ccccc1[O-] returned CR mimetic SO 99, BCLXL inh 44*, MEX-5 binding -23, MCL1 BIM primary 55*, LANA-H2B inh 2, GLD-1 TGE inh 28, BCLXL inh confirm 46* and MCL1 inh confirm 64*.
`O=C(c1cc(COc2ccc(F)cc2F)on1)N1CCN(C2CCCC2)C(=O)C1` gave CR mimetic SO 108, BCLXL inh 8, MEX-5 binding -1, MCL1 BIM primary 8, LANA-H2B inh -5 and GLD-1 TGE inh 5.
Screening CCN(CC)c1nc(C)c2c(c1C#N)CC(C)(C)OC2 returned CR mimetic SO 107, BCLXL inh 8, MEX-5 binding 1, MCL1 BIM primary 4, LANA-H2B inh 1 and GLD-1 TGE inh -2.
For Cc1cccn2c(=O)c(C=O)c(N3CCN(c4ccccc4)CC3)nc12 the results were CR mimetic SO 88, BCLXL inh 37*, MEX-5 binding -9, MCL1 BIM primary 60*, LANA-H2B inh 3, GLD-1 TGE inh 0, BCLXL inh confirm 39* and MCL1 inh confirm 49*.
For O=C(COC(=O)c1ccccc1F)Nc1ccc(S(=O)(=O)N2CCOCC2)cc1 the results were CR mimetic SO 99, LANA-H2B inh -5 and GLD-1 TGE inh 2.
For Cc1cc[n+](-c2nc3ccccc3nc2[N-]S(=O)(=O)c2ccccc2)cc1 the results were CR mimetic SO 102, BCLXL inh 17, MEX-5 binding 0, MCL1 BIM primary 17, LANA-H2B inh -2 and GLD-1 TGE inh 12.
CCN(CC)c1ccc(/C=C/C(=O)c2ccc(Br)cc2)cc1 was read as CR mimetic SO 99, BCLXL inh 58*, MEX-5 binding -51*, MCL1 BIM primary 61*, LANA-H2B inh -20, GLD-1 TGE inh 76*, BCLXL inh confirm 62* and MCL1 inh confirm 63*.
For COc1ccc(NC(=O)c2ccc(-c3nn(C)c(=O)c4ccccc34)cc2)cc1 the results were CR mimetic SO 118, BCLXL inh 16, MEX-5 binding -2, MCL1 BIM primary 45*, LANA-H2B inh -1, GLD-1 TGE inh 5, BCLXL inh confirm -4 and MCL1 inh confirm -7.
